Test results reported in PubChem BioAssay.

test system: Human papillomavirus type 1a E7 protein (residues 1-88); assay: HPV1a E7 small-molecule binders, primary screen, biochemical, small-molecule microarray, residues 1-88, 635 nm (AID 1129); conditions: small-molecule microarray binding, fluorescence 635 nm; higher = more signal

Compound	composite z-score
COc1cccc([C@@H]2[C@@H](C)CC[C@H]3C(=O)N4[C@H](c5cccc(OC)c5)[C@@H](C)CC[C@H]4C(=O)N23)c1	0.276
CO[C@H]1COC(=O)[C@H](Cc2ccccc2)NC(=O)CC=C[C@@H](C)[C@H](OC)COC(=O)CC=C[C@@H]1C	0.779
CO[C@H]1COC(=O)[C@@H](OCc2ccccc2)C=C[C@H](C)[C@@H](OC)COC(=O)[C@H](OCc2ccccc2)C=C[C@@H]1C	-0.0882
O=C1O[C@@H](c2ccccc2)[C@@H](c2ccccc2)N2[C@@H](c3ccc(O)cc3)[C@]3(C(=O)Nc4ccccc43)[C@@H](C(=O)N3CCN(c4ncccn4)CC3)[C@H]12	1.19
O=C1O[C@@H](c2ccccc2)[C@@H](c2ccccc2)N2[C@@H](c3ccc(O)cc3)[C@]3(C(=O)Nc4ccc(C#CC5(O)CCCCCC5)cc43)[C@@H](C(=O)Nc3nc4ccccc4s3)[C@H]12	1.22
C=CC[C@]1(C(N)=O)N=C(c2ccc(OCCCO)cc2)O[C@H]1c1ccccc1CN=[N+]=[N-]	0.928
COCCOC(=O)N1C(=O)[C@@]2(c3cc(C#CCCO)ccc31)[C@H](C(=O)N1CCCCCCC1)[C@H]1C(=O)O[C@H](c3ccccc3)[C@H](c3ccccc3)N1[C@@H]2c1ccc(O)cc1	1.18
C=CCOC(=O)[C@@H]1[C@H]2C(=O)O[C@H](c3ccccc3)[C@H](c3ccccc3)N2[C@H](c2ccc(OCCOC(=O)[C@H]3C[C@H]4C(=O)N5CCC[C@H]5C(=O)N4[C@H]3c3ccc(O)cc3)cc2)[C@@]12C(=O)Nc1ccccc12	1.2
